The nature of experiment [1]: NFkB reporter suppression in cystic fibrosis bronchial cells – cell-based, uHTS hits, panel, cytotoxicity readout, dose response (AID 624344). The note with it: CF bronchial epithelial cells, PAF-induced NFkB reporter inhibition, with PAF, run 1; at 79 µM (top of the series).
Test in experiment [2]: as above
Conditions: CF bronchial epithelial cells, PAF-induced NFkB reporter inhibition, with PAF, run 2; at 79 µM (top of the series).

In experiment [3] the target is Tumor necrosis factor receptor superfamily member 10B (Homo sapiens) (UniProt O14763). As to the kind of experiment: viability loss of caspase-8 NB7 cells with TRAIL – with/without TRAIL, luminescence panel, confirmation (AID 651596). The note with it: NB7 neuroblastoma + caspase-8, TRAIL sensitization, NB7 Caspase-8, with TRAIL, mean of runs, at 10 µM, stronger effect = higher value.
Sequence of Tumor necrosis factor receptor superfamily member 10B (Homo sapiens) (O14763 whole entry, looked up): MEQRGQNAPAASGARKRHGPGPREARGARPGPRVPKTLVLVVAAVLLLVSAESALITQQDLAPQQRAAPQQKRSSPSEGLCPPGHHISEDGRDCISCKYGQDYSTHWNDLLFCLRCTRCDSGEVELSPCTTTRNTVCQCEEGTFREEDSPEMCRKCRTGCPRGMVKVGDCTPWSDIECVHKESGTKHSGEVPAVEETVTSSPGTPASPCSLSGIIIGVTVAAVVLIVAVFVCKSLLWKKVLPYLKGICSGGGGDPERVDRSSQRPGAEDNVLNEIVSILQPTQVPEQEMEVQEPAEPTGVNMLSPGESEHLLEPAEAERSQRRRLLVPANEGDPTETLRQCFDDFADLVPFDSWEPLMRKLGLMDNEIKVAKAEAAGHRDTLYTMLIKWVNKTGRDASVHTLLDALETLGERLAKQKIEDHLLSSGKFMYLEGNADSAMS

Test in experiment [4]: as above
The note with it: NB7 neuroblastoma + caspase-8, without TRAIL, NB7 Caspase-8, without TRAIL, mean of runs, at 10 µM.

Experiment [5] can be described thus: HIF-2a driven luciferase blockers, single dose – luminescence, 786-0 RCC cells, confirmation (AID 651580;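 active means mean inhibition across four replicates of at least 40 percent at the single tested concentration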). Conditions: HIF-2a luciferase reporter luminescence, overnight, at 18.8 µM, stronger effect = higher value. For orientation: Reporter assays use an easily measured gene product as a stand-in for the process of interest.
Experiment [6] is described as follows: HIF-1a luciferase reporter signal reduction – MiaPaCa-2 cells, single concentration, counter-screen for HIF-2a inhibitor project, confirmation (AID 651589;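 active means mean inhibition of the reporter signal across four replicates at the single tested dose of 50% or more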). Conditions: MiaPaCa-2 HIF-1a luciferase reporter, desferoxamine, overnight; at 18.8 µM; stronger effect = higher value.

The results in this text go back to PubChem BioAssay.

The list shows a part of the results. Calls of active or inactive are those of the source. Unless noted, no stated cut-off is given here; in the data, active means activity above about 50%; inactive means the rest.

In general, inhibition refers to the change of the read-out against control, counted positive when it falls. In the case of `N#CC1c2ccccc2-n2nncc2CN1Cc1cc(Cl)cc(Cl)c1` (configuration not stated), the values for the inhibition in experiment [1] and in experiment [2] were 91.8% and 95.5%, respectively. In addition, the activity stood at 55.8% in experiment [3] and 86.4% in experiment [4].

For the molecule `NC(=Nc1ccccc1)NN=Cc1c[nH]c2ccccc12`, the figures for the inhibition in experiment [1] and in experiment [2] were 94.3% and 116%, respectively.

Take `CCOC(=O)[C@]12Cc3cc(Cl)ccc3[C@H]1N(C1CCCCC1)C(=O)c1ccccc12`: the results for the activity in experiment [3] and in experiment [4] were 98.5% and 99.3%, respectively.

In the case of `COc1ccc(Oc2cc(NC(=O)c3nn(C)cc3[N+](=O)[O-])cc([N+](=O)[O-])c2)cc1`, the inhibition was 113% in experiment [1] and 101% in experiment [2]. Besides, the activity in experiment [3] worked out at 94.2%; in experiment [4], 97.4%.

As to `CCCCn1nnnc1C(CCc1ccccc1)N1CCC(n2c(=O)[nH]c3ccccc32)CC1` (configuration not stated), the inhibition is 89.5% in experiment [1] and 93% in experiment [2].

In the case of `COc1cc2c(c(OC)c1O)-c1ccc(OC)c(=O)cc1C(NC(=O)C(F)(F)F)CC2` (configuration not stated), the inhibition in experiment [1] is -39.2%; in experiment [2] it was 24.5%.

Consider `C=C1C(=O)OC2CC3(C)OC3CCC(C)=CC(OC(C)=O)C12` (configuration not stated), for which the figures for the inhibition in experiment [1] and in experiment [2] were 93.9% and 99.9%, respectively.

Take `CCOC(=O)[C@]12Cc3ccccc3[C@H]1N(C1CCCCC1)C(=O)c1cc(OC)ccc12`: the results for the inhibition in experiment [5] and in experiment [6] were 93.2% (active) and 106% (active), respectively. Moreover, the activity in experiment [3] was 85.5%; in experiment [4], 88%.

Regarding `Cc1c(C(=O)c2cccc3ccccc23)c2cccc3c2n1[C@H](CN1CCOCC1)CO3`, the inhibition in experiment [1] came to 104%; in experiment [2] it was 112%.

`NC(=O)c1c(Br)n(C2OC(CO)C(O)C2O)c2ncnc(N)c12` (configuration not stated): the values for the inhibition in experiment [1] and in experiment [2] were 106% and 116%, respectively.

In the case of `CC1=CC2OC3CC4OC(=O)C=CC=CC(=O)OCCC(C)C(O)C(=O)OCC2(CC1)C4(C)C31CO1` (configuration not stated), the activity was found to be 75.6% in experiment [3] and 80.9% in experiment [4].

Turning to `O=c1[nH]c2ccccc2n1C1CCN(C(c2cc3ccccc3o2)c2nnnn2-c2ccc3c(c2)OCCO3)CC1` (configuration not stated), the inhibition in experiment [1] stood at 103%; in experiment [2], 104%. Besides, the activity came to 81.4% in experiment [3] and 83.5% in experiment [4].
